Compound activity as filed in PubChem BioAssay.
Pf growth 48h = inhibits P. falciparum growth in the first generation, 48 h; P. falciparum luciferase growth in erythrocytes, 48 h; Potency, µM (doses to about 28.7 µM), usual class: inhibitors; 310,000 tested, 5.9% active; AID 504832
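First compound was added to culture medium, then infected red cells at 0.1% parasitemia and 2% hematocrit (final). After incubation at 37 C under 5% CO2, luciferase detection reagent was dispensed and light output recorded.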
HCV inh = HCV inhibition. Huh7.5.1 HCVcc-Cre infection, luciferase reporter, 44 h. Potency, µM (series often up to 41.8 µM), hits mostly inhibitors. 340,000 tested, 3.4% active
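Infectious HCVcc-Cre (~0.5 moi) was added to cells just after compound, with cells seeded 4 h earlier at 1,000 per well. Luciferase activity after 44 h culture reported infection; substrate was incubated 15 min at room temperature before reading.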
Pf growth 96h = P. falciparum growth inhibition at 96 hour, primary screen for plastid delayed-death inhibitors. P. falciparum luciferase reporter growth, 96 h. Potency, µM (series often up to 28.7 µM), usual class: inhibitors. 320,000 tested, 6.9% active. AID 504834
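96 h incubation, 37 C, 5% CO2, of luciferase-reporter P. falciparum-infected RBCs (2% hematocrit, 0.05% parasitemia final) with test compounds; endpoint luminescence.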
NS1 inh = inhibitors of influenza NS1 protein function. Potency, µM (series often up to 46.1 µM). 270,000 tested, 0.4% active; calls by dose curve; note: actives are rising curves; nearly all actives have a fitted effect of over 50% in size
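Growth recovery, yeast-based: influenza A NS1 expressed in S. cerevisiae causes slow growth, and suppressors are detected by OD600. The parent strain without NS1 is used as positive control.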
Vaccinia Venus = inhibitors of vaccinia virus (Venus reporter); Potency, µM (titrated, usually from 36.5 µM), most hits filed as inhibitors; AID 720580; Vaccinia virus Venus reporter expression, fluorescence; 330,000 tested, 0.46% active; calls by dose curve; tested in A549 cells; note: nearly all actives have a fitted effect of over 30% in size
VACV mCherry inh = vaccinia inhibition (mCherry reporter). Vaccinia virus mCherry reporter infection, fluorescence. Potency, µM (doses to about 36.5 µM), hits mostly inhibitors. 310,000 tested, 0.63% active. AID 720579; calls by dose curve; tested in A549 cells; note: nearly all actives have a fitted effect of over 35% in size
A number is an active result. This is a sample that favours compounds with a hit; in the whole collection about 11% have one here. Unless noted, calls come from the whole dose curve; as a rule, active = well fitted inhibition curve with a large enough effect; inconclusive = small, poorly fitted or top-dose-only effect, or another doubt; inactive = no such curve, though single readings can be large or run the other way.

CC(C(=O)N1CCc2ccccc21)N1CCc2ccccc2C1 (configuration not stated) was read as Pf growth 48h inconclusive, HCV inh inactive, Pf growth 96h 9.3µM and NS1 inh inactive.
COc1ccc(Cn2c(=O)[nH]c3cc(C(=O)N4CCN(c5ccc(C(C)=O)cc5)CC4)ccc3c2=O)cc1 was read as Pf growth 48h inactive, HCV inh inactive, Pf growth 96h 11.7µM, NS1 inh inactive, Vaccinia Venus inactive and VACV mCherry inh inactive.
Screening Cn1c(C(=O)Nc2ccc3c(c2)OCCO3)cc2sccc21 returned Pf growth 48h inactive, Pf growth 96h inactive, NS1 inh inactive, Vaccinia Venus inactive and VACV mCherry inh inactive.
Screening OCc1nc2ccccc2[nH]1 returned Vaccinia Venus inactive and VACV mCherry inh inactive.
Cc1nc(-c2ccc(S(=O)(=O)N3CCCN(CCc4ccccc4)CC3)s2)cs1 was read as Pf growth 48h inconclusive, HCV inh inconclusive, Pf growth 96h 4.1µM, NS1 inh inactive, Vaccinia Venus inactive and VACV mCherry inh inactive.
CC1=C/C(=N\OS(=O)(=O)c2ccccc2)C(C)=CC1=O was read as HCV inh inconclusive, Pf growth 96h 4.1µM, NS1 inh inactive, Vaccinia Venus inactive and VACV mCherry inh inconclusive.
Screening CC1=C(C)CC2(SC1)C(=O)N(c1ccccc1)N=C2N (configuration not stated) returned Pf growth 48h inactive, HCV inh inactive, Pf growth 96h inactive, Vaccinia Venus inactive and VACV mCherry inh inactive.
Cc1noc(C)c1COC(=O)c1ccccc1Oc1ccccc1 was read as Pf growth 48h inactive, HCV inh inactive, Pf growth 96h 13µM, NS1 inh inactive, Vaccinia Venus inactive and VACV mCherry inh inactive.
For Cc1cc(C)cc(NC(=O)CCCc2nnc3n(CC(C)C)c(=O)c4sccc4n23)c1 the results were Vaccinia Venus inactive and VACV mCherry inh inactive.
`CCOc1ccc(C(C(=O)NCC2CCCO2)N(Cc2ccccc2)C(=O)c2snc(C(N)=O)c2N)cc1` (configuration not stated) gave Pf growth 48h inconclusive, HCV inh inactive, Pf growth 96h inactive, NS1 inh inactive, Vaccinia Venus inactive and VACV mCherry inh inactive.
`Cc1ccc(C)c(NC(=O)CSc2nnc(CNC(=O)c3ccco3)n2C)c1` gave Pf growth 48h inactive, HCV inh inactive, Pf growth 96h 2.1µM, NS1 inh inactive, Vaccinia Venus inactive and VACV mCherry inh inactive.
O=C(CSc1nc2[nH]ncc2c(=O)n1-c1ccccc1)c1ccc2c(c1)OCCO2 was read as Pf growth 48h inconclusive, HCV inh inconclusive, NS1 inh inactive, Vaccinia Venus inactive and VACV mCherry inh inactive.
For Cc1ccccc1N(C(=O)c1snc(C(N)=O)c1N)C(C(=O)NC1CCCCC1)c1ccc(O)cc1 (configuration not stated) the results were Pf growth 48h inconclusive, HCV inh 10µM, Pf growth 96h inconclusive, NS1 inh inactive, Vaccinia Venus inactive and VACV mCherry inh inconclusive.
Cc1ccc(N(CC(N)=O)C2SC(=O)N(Cc3ccccc3)C2=O)cc1 (configuration not stated) was read as Pf growth 48h inactive, HCV inh inactive, Pf growth 96h inactive, NS1 inh inactive, Vaccinia Venus inactive and VACV mCherry inh inactive.
CC12CCC(C(=O)NC(c3ccccc3)c3ccccc3)(OC1=O)C2(C)C (configuration not stated) was read as HCV inh inactive, Pf growth 96h 13µM and NS1 inh inactive.
Cc1ccc(NC(=O)C2CCCN2c2nn3c(=O)cc(C)nc3s2)cc1 (configuration not stated) was read as Pf growth 48h inactive, HCV inh inactive, Pf growth 96h 12µM, NS1 inh inactive, Vaccinia Venus inactive and VACV mCherry inh inactive.
`O=C(CCCN1C(=O)C(c2ccccc2)Oc2cccnc21)Nc1ccccc1C(F)(F)F` (configuration not stated) gave Vaccinia Venus inactive and VACV mCherry inh inactive.
Screening COc1ccc(S(=O)(=O)NCc2ccc(C(=O)N3CCc4ccccc4C3)cc2)cc1 returned Pf growth 48h inconclusive, HCV inh inconclusive, Pf growth 96h 6.57µM, NS1 inh inactive, Vaccinia Venus inactive and VACV mCherry inh inactive.
Screening Cc1ccc2c(c1)N(CC(=O)Nc1ccccc1F)C(=O)CO2 returned Pf growth 48h inactive, HCV inh inactive, Pf growth 96h 2.9µM and NS1 inh inactive.
For O=C(CCCOc1ccc(Cl)cc1)N1CCCCCC1 the results were Pf growth 48h inactive, HCV inh inactive, Pf growth 96h inactive and NS1 inh inactive.
For CC1(C)C2CC=C(/C=N/NC(=S)NCCc3ccccc3)C1C2 (configuration not stated) the results were Pf growth 48h inconclusive, HCV inh inconclusive, Pf growth 96h 1.5µM, NS1 inh inactive, Vaccinia Venus inactive and VACV mCherry inh inactive.
O=C(NCC1CCCC(CNC(=O)N2CCc3ccccc32)C1)N1CCc2ccccc21 (configuration not stated) was read as HCV inh inconclusive, Pf growth 96h 5.9µM and NS1 inh inactive.
Screening CCC1(CC)C(=O)NC(=Nc2cccc(C(F)(F)F)c2)NC1=O returned Pf growth 48h inactive, HCV inh inactive, Pf growth 96h inactive and NS1 inh inactive.
CC1Sc2ccc(S(=O)(=O)N3CCC(C(=O)N4CCN(C)CC4)CC3)cc2NC1=O (configuration not stated) was read as Pf growth 48h inconclusive, HCV inh inactive, Pf growth 96h inconclusive, NS1 inh inactive, Vaccinia Venus inactive and VACV mCherry inh inactive.
Screening COC(=O)CNC(c1ccccc1)c1cc(Br)ccc1NC(=O)c1ccc(Cl)cc1 (configuration not stated) returned Vaccinia Venus inactive and VACV mCherry inh inactive.
`COC(=O)[C@@H]1C[C@H](NC(=O)c2ccccn2)CN1Cc1cccc2ccccc12` gave Vaccinia Venus inactive and VACV mCherry inh inactive.
Screening Cc1ccc2c(CN(C)Cc3ccccc3)cc(=O)oc2c1C returned Pf growth 48h inactive, HCV inh inconclusive, Pf growth 96h inactive, NS1 inh inactive, Vaccinia Venus inactive and VACV mCherry inh inactive.
`CC(=O)c1ccc(N2CCN(C(=O)c3ccc(Cn4c(=O)[nH]c5ccccc5c4=O)cc3)CC2)cc1` gave Vaccinia Venus inactive and VACV mCherry inh inactive.
C=CCNC(=S)/N=c1\sccn1C was read as Pf growth 48h inactive, HCV inh inactive, Pf growth 96h inactive and NS1 inh inactive.
`COc1ccc(-c2[nH]c(-c3ccccc3)nc2SCC(=O)NC2CCCC2)cc1` gave Pf growth 48h inactive, HCV inh inactive, Pf growth 96h 11.7µM, NS1 inh inactive, Vaccinia Venus inconclusive and VACV mCherry inh inconclusive.
